Experimental findings from PubChem BioAssay are described below.

Test [1] is described as follows: antimalarial activity against Dd2 strain (AID 2302;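 active = growth inhibition above 50% at the single 2 µM test dose, taken to imply half-maximal potency below 2 µM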;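 also: 0% = DMSO untreated growth and 100% = chloroquine plus artemisinin killed control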). The following applies: P. falciparum Dd2 in RBCs, LDH growth readout, 72 h; at 2 µM; stronger effect = higher value.
Test [2] can be described thus: human hepatoma cell viability loss – ATP luminescence, cytotoxicity control for P. falciparum antimalarial project, primary screen (AID 2303;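 active = inhibition above 50%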;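 also: 0% = DMSO wells and 100% = digitonin-killed cells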). As to conditions: HepG2 viability, 24-48 h, at 10 µM, stronger effect = higher value.
Test [3] has as its target L-lactate dehydrogenase (Plasmodium falciparum (isolate CDC / Honduras)) (UniProt Q27743). The test is described as follows: PfLDH activity inhibition – cell lysate, 3D7 strain, counter-screen for P. falciparum growth inhibition project (AID 2304).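 Also: 0% = vehicle and 100% = reference inhibitor.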 The following applies: P. falciparum 3D7 crude extract, LDH APAD/NBT absorbance; at 2 µM; stronger effect = higher value. Background: The purpose of a counterscreen is to sort out artefacts and off-target activity.

Test [4] in a line: inhibition of 3D7 malaria parasite growth – strain 3D7 (AID 2306).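 Also: 0% = DMSO wells and 100% = chloroquine plus artemisinin control wells.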 As to conditions: P. falciparum 3D7 erythrocytic growth, LDH absorbance, 72 h; at 2 µM; stronger effect = higher value.
The target of test [5] is Calcium-dependent protein kinase 1 (Plasmodium falciparum (isolate 3D7)) (UniProt P62344). The test is described as follows: PfCDPK1 kinase inhibitors, biochemical, TCAMS library (AID 1159585; cut-off not given, nearly all actives have IC50 up to about 0.98 µM;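 also: inhibitors leave more ATP so luminescence rises with inhibition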). The following applies: recombinant PfCDPK1, Kinase-Glo ATP depletion luminescence. In general terms: Kinase-Glo reads ATP consumption through a luciferase reaction.
Calcium-dependent protein kinase 1 (Plasmodium falciparum (isolate 3D7)), sequence (P62344 whole entry, looked up): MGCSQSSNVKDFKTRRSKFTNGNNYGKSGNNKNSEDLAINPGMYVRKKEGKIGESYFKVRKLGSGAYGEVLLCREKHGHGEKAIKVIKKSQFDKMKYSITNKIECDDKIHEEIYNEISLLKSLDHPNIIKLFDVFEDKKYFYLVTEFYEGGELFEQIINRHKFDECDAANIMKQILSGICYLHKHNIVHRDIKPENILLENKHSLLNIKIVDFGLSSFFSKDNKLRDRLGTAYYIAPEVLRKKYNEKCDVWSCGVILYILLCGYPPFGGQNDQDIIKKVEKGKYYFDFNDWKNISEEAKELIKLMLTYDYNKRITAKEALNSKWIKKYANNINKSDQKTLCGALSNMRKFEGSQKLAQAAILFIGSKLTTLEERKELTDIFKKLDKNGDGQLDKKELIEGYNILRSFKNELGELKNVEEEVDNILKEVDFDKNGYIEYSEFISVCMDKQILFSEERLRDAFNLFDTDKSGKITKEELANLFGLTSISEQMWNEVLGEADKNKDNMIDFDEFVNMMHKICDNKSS
For test [6], the target named is Plasmodium falciparum protein kinase 6 (PK6, PF3D7_1337100) (UniProt Q8IDW1). Description: PfPK6 kinase inhibitors, biochemical, TCAMS library (AID 1159586). The following applies: recombinant PfPK6, Kinase-Glo ATP depletion luminescence.
Plasmodium falciparum protein kinase 6 (PK6, PF3D7_1337100), sequence (Q8IDW1 1-305): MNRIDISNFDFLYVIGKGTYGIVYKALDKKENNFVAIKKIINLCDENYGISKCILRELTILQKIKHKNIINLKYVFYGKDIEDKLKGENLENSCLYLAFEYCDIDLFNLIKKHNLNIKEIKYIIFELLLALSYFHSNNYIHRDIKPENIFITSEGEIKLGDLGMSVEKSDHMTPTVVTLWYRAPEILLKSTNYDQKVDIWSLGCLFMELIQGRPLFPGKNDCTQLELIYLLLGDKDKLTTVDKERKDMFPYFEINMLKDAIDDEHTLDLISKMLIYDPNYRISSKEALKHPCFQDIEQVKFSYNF
In test [7] the target is Protein kinase 7 (PK7), Plasmodium falciparum 3D7 (PF3D7_0213400) (UniProt Q7YTF7). Description: inhibition of Plasmodium PK7 catalytic activity – biochemical, TCAMS antimalarial set, Kinase-Glo luminescence (AID 1159587). The following applies: recombinant PfPK7, Kinase-Glo ATP depletion luminescence.
Protein kinase 7 (PK7), Plasmodium falciparum 3D7 (PF3D7_0213400), sequence (Q7YTF7 1-343): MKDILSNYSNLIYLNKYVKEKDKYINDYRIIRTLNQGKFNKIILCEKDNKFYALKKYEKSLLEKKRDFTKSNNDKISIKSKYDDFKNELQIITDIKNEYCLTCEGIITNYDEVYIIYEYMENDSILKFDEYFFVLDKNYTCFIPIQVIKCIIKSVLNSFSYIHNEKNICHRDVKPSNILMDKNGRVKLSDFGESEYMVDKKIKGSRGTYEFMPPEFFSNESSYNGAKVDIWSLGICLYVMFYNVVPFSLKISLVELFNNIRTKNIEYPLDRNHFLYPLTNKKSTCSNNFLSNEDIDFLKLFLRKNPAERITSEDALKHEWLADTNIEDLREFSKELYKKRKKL
For test [8], the target named is Calcium-dependent protein kinase 4 (Plasmodium falciparum (isolate 3D7)) (UniProt Q8IBS5). Description: PfCDPK4 kinase inhibitors, biochemical, TCAMS library (AID 1159588; cut-off not given, nearly all actives have IC50 up to about 0.91 µM). As to conditions: recombinant PfCDPK4, Kinase-Glo ATP depletion luminescence.
Calcium-dependent protein kinase 4 (Plasmodium falciparum (isolate 3D7)), sequence (Q8IBS5 whole entry, looked up): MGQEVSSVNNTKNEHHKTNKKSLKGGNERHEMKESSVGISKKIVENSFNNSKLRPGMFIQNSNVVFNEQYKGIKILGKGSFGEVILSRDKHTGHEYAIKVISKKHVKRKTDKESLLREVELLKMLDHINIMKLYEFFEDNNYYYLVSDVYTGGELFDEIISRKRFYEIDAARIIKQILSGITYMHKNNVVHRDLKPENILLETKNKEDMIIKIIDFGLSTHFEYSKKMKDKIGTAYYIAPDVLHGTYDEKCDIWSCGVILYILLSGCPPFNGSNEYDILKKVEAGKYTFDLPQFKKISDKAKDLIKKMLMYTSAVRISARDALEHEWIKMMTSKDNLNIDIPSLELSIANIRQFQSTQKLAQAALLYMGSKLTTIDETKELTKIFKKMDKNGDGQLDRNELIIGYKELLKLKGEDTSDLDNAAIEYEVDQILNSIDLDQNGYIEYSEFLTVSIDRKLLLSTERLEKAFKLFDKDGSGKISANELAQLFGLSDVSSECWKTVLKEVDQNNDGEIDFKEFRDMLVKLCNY

Molecules are shown by their SMILES. Unmarked numbers belong to inactive results. For some of these results: Entries with a potency or affinity are not part of this list. The source made the active and inactive calls. Unless noted, no rule for the calls is given here.

L-lactate dehydrogenase (Plasmodium falciparum (isolate CDC / Honduras)), sequence (Q27743 whole entry, looked up): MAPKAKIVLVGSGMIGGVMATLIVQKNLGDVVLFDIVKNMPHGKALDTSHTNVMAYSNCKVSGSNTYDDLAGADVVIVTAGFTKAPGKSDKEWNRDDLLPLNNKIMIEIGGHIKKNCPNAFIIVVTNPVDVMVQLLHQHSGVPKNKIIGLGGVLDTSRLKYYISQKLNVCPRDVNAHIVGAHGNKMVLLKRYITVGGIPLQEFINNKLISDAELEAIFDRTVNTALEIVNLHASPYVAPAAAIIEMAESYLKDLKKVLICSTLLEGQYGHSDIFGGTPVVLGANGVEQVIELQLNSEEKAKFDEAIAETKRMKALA

In general, inhibition refers to the change of the read-out against control, counted positive when it falls. In the case of `CSc1nccc(-c2ccc3ccnc(N)c3c2)n1`, the results for the growth inhibition in test [1] and in test [4] were 98% (active) and 101% (active), respectively. Also, the inhibition in test [2] was 30%; in test [3] it was 0%. Besides, the result in test [5], in test [6], in test [7] and in test [8] was inactive.
Turning to `Cc1ccc(C(=O)Nc2ccc(Nc3ccnc4cc(-c5nccs5)ccc34)cc2O)cc1`, the growth inhibition in test [1] and in test [4] was 100% (active) each time. The inhibition is 100% (active) in test [2] and 3% in test [3]. The outcome in test [5], in test [6], in test [7] and in test [8] was inactive.
As to `Nc1c2c(nc3ccc(NC(=O)CCCCCCc4ccccc4)cc13)CCCC2`, the values for the growth inhibition in test [1] and in test [4] were 90% (active) and 100% (active), respectively. The inhibition is 100% (active) in test [2] and 4% in test [3]. Also, the outcome in test [5], in test [6], in test [7] and in test [8] was inactive.
Turning to `Cc1nc2ccc(-c3nc4ccc(N)cc4[nH]3)cc2[nH]1`, the figures for the growth inhibition in test [1] and in test [4] were 80% (active) and 94% (active), respectively. Moreover, the inhibition in test [2] was 6%; in test [3], -5%. The result in test [5], in test [6], in test [7] and in test [8] was inactive.
For the molecule `CO/C(=C\C=C\c1cc2cc(Cl)c(Cl)cc2[nH]1)C(=O)NCCCN1CCN(c2cccc(CCCO)c2)CC1`, the growth inhibition was 36% in test [1] and 90% (active) in test [4]. For the same molecule, the inhibition in test [2] is 66% (active); in test [3], 3%. For the same molecule, the outcome in test [5], in test [6], in test [7] and in test [8] was inactive.
`COc1cc(Cc2cnc(N)nc2N)ccc1OCc1ccc(-c2csnn2)cc1`: the growth inhibition in test [1] is -2%; in test [4], 97% (active). Also, the inhibition in test [2] was 33%; in test [3], -4%. Also, the outcome in test [5], in test [6], in test [7] and in test [8] was inactive.
With `CC(=O)Nc1ccccc1OCc1cc2cc(C(=O)N3CCC(N4C(=O)OCc5ccccc54)CC3)ccc2o1`, the values for the growth inhibition in test [1] and in test [4] were 98% (active) and 99% (active), respectively. Also, the results for the inhibition in test [2] and in test [3] were 34% and -2%, respectively. The outcome in test [5], in test [6], in test [7] and in test [8] was inactive.
On to `COc1cccc(Cc2c(C)nc3nc(N)nc(N)c3c2C)c1`, for which the growth inhibition in test [1] is 1%; in test [4], 95% (active). The inhibition is 65% (active) in test [2] and -2% in test [3]. Further, the outcome in test [5], in test [6], in test [7] and in test [8] was inactive.
Consider `CNc1nc(NN=Cc2ccccc2Cl)nc(Nc2cccc(C(F)(F)F)c2)n1`, for which the results for the growth inhibition in test [1] and in test [4] were -9% and 84% (active), respectively. Further, the inhibition in test [2] was 12%; in test [3], 0%. Further, the result in test [5], in test [6], in test [7] and in test [8] was inactive.
Turning to `Cc1ccccc1CN1CCCN(Cc2ccc(C(=O)Nc3ccc(C(C)(C)C)cc3)cc2)CC1`, the growth inhibition in test [1] was 5%; in test [4], 89% (active). Moreover, the results for the inhibition in test [2] and in test [3] were 52% (active) and -1%, respectively. The result in test [5], in test [6], in test [7] and in test [8] was inactive.
Take `N/C(=N/C(=NCCCCCCN=C(/N=C(/N)Nc1ccc(Cl)cc1)N1CCCCC1)N1CCCCC1)Nc1ccc(Cl)cc1`: the growth inhibition in test [1] is 98% (active); in test [4], 100% (active). Besides, the inhibition in test [2] is -7%; in test [3] it was 0%. In addition, the outcome in test [5], in test [6], in test [7] and in test [8] was inactive.
Turning to `COc1cccc(C(O)CNc2ccnc(Nc3ccc(Cl)cc3)n2)c1` (stereo not given), the growth inhibition in test [1] is 46%; in test [4], 99% (active). For the same molecule, the results for the inhibition in test [2] and in test [3] were 31% and -7%, respectively. For the same molecule, the result in test [5], in test [6], in test [7] and in test [8] was inactive.
With `COc1ccc(NC(=O)[C@H](Cc2ccccc2)Nc2cc(C)nc(Nc3ccccc3)n2)cc1`, the results for the growth inhibition in test [1] and in test [4] were 92% (active) and 101% (active), respectively. In addition, the inhibition is 0% in test [2] and 2% in test [3]. Also, the outcome in test [5], in test [6], in test [7] and in test [8] was inactive.
On to `CN1CCC(c2cc3c(cc2Br)CCN3C(=O)Nc2ccc(-c3ccncc3)c(Cl)c2)CC1`, for which the growth inhibition was -1% in test [1] and 91% (active) in test [4]. Further, the inhibition in test [2] is 26%; in test [3], -1%. The result in test [5], in test [6], in test [7] and in test [8] was inactive.
Consider `O=C(NC1CCN(Cc2ccccc2)CC1)c1cc(-c2cccnc2)nc2ccc(Cl)cc12`, for which the results for the growth inhibition in test [1] and in test [4] were 26% and 97% (active), respectively. Besides, the results for the inhibition in test [2] and in test [3] were -3% and 1%, respectively. The result in test [5], in test [6], in test [7] and in test [8] was inactive.
`CCC(C)C#Cc1c(C)nc(N)nc1N` (stereo not given): the growth inhibition in test [1] is -4%; in test [4], 96% (active). The inhibition in test [2] is 53% (active); in test [3], 3%. Moreover, the result in test [5], in test [6], in test [7] and in test [8] was inactive.
For `O=C(NCCc1cccc(F)c1)c1ccc(N2CCN(c3ccncc3)CC2)cn1`, the growth inhibition in test [1] was 7%; in test [4] it was 94% (active). Further, the inhibition was 4% in test [2] and -3% in test [3]. Besides, the result in test [5], in test [6], in test [7] and in test [8] was inactive.
On to `c1ccc(CCNCc2ccc(-c3cccc(-c4nc5ccccc5[nH]4)c3)cc2)nc1`, for which the growth inhibition was 87% (active) in test [1] and 100% (active) in test [4]. The inhibition in test [2] is 36%; in test [3], 7%. For the same molecule, the result in test [5], in test [6], in test [7] and in test [8] was inactive.
Take `Cc1ccc(-c2nnc(Nc3ccc(CC(N)=O)cc3)c3ccccc23)cc1S(=O)(=O)NCC1CCCO1` (stereo not given): the growth inhibition in test [1] is 64% (active); in test [4], 83% (active). The inhibition in test [2] is -6%; in test [3], 6%. Moreover, the outcome in test [5], in test [6], in test [7] and in test [8] was inactive.
With `CCCCCCNC(=O)C(N)CCCC(N)C(=O)NCCCCCC` (stereo not given), the growth inhibition is -5% in test [1] and 99% (active) in test [4]. Besides, the inhibition in test [2] and in test [3] was -2% each time. For the same molecule, the result in test [5], in test [6], in test [7] and in test [8] was inactive.
